Screen size: about 330,000 compounds; about 560 (0.17%) were called active. Where a call stands in place of a potency, no number is given. Another 1% or so got no clear call; they are omitted. The call rests on the fitted dose curve; in most records, active means well fitted inhibition curve with a large enough effect; inconclusive means small, poorly fitted or top-dose-only effect, or effect the other way; inactive means flat fitted curve, though single readings scatter. Only a selection was taken, and actives are over-represented in it overall.
Each compound was assayed against ATP-dependent 6-phosphofructokinase (Trypanosoma brucei brucei) (UniProt O15648) (assay: qHTS Assay to Find Inhibitors of T. brucei phosphofructokinase). Details: T. brucei PFK, ADP-Glo luminescence; series mostly up to 57.5 µM.
ATP-dependent 6-phosphofructokinase (Trypanosoma brucei brucei), sequence (O15648 whole entry, looked up): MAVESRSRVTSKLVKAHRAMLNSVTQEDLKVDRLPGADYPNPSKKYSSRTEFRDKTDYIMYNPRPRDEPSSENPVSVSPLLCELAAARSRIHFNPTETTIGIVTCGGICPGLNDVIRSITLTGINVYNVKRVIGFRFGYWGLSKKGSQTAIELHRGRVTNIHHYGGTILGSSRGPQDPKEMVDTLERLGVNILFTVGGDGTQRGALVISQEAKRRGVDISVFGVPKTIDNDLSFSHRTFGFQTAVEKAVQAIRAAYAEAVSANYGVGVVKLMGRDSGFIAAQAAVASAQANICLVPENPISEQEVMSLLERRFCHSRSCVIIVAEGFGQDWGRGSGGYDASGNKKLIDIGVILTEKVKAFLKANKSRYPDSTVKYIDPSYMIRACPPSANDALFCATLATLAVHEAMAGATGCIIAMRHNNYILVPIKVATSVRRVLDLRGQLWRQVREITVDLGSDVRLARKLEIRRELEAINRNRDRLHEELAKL
Text: NIH Molecular Libraries Probe Production Network [MLPCN] NIH Chemical Genomics Center [NCGC] Grant: 1 R03 MH092153-01 PI Name: Malcolm Walkinshaw, University of Edinburgh NCGC Assay Overview: Various species of the protozoan family Trypanosomatidae are responsible for a range of serious human diseases in tropical and subtropical areas of the world. […] Many of the disorders caused by trypanosomatids are fatal if left untreated, but most currently used drugs are inefficient and toxic. […] Oxidative metabolism involving the mitochondrial tricarboxylic acid cycle and oxidative phosphorylation are repressed in these parasites, and recent RNA interference (RNAi) experiments have shown that even partial depletion of certain individual glycolytic enzymes can lead to the death of cultured parasites. One such glycolytic enzyme, phosphofructokinase (PFK), catalyzes the formation of fructose-1,6-bisphosphate (F1,6BP) and ADP from fructose-6-phosphate (F6P) and ATP, and in many metabolic circumstances makes an important contribution to the control of flux through the glycolytic pathway. As a specific glycolytic target, PFK is particularly attractive as it catalyzes the first irreversible step in glycolysis, and structural and kinetic studies have shown very substantial and essential differences from corresponding host enzymes, allowing for the discovery of parasite-selective inhibitors. The goal of this screen is to find small-molecule inhibitors of T. brucei PFK using a biochemical assay that measures PFK activity as a function of ADP production. A luminescence-based assay for T. brucei PFK activity has been developed which uses luciferase to detect production of ADP. Traditional luciferase-based nucleotide detection reagents rely on ATP production as a direct substrate for the luciferase reaction; however, PFK catalyzes the transfer of a phosphate from ATP to F6P, resulting in the net depletion of ATP. To directly measure the ADP product of the PFK reaction, we used the ADP-Glo detection kit (Promega), which utilizes two separate reactions to 1) deplete all remaining uncatalyzed ATP and 2) convert all remaining ADP to ATP, which is then detected through a traditional luciferase-coupled reaction. Compounds were screened as a concentration-titration series that ranged from 57 uM to 0.7 nM.
NCGC Assay Protocol Summary: NCGC Assay Protocol Summary: Substrate buffer was dispensed into white, solid 1536-well plates at 3uL/well in 0.1M triethanolamine (TEA) buffer, pH 8.0, containing final concentrations of 5 mM MgCl2, 0.01% Tween20, 0.5 mM fructose-6-phosphate (F6P) and 0.1mM ATP. Then, 23 nL of compounds or DMSO were delivered to each well using a pin tool. One uL T. brucei PFK (0.1M TEA, 0.01% Tween20, 0.1% bovine serum albumin (BSA) and 1.25nM PFK, final concentrations) was then dispensed, and plates were incubated at room temperature for 45 min. The luminescent detection reagent, ADP-Glo (Promega), was then added in two steps: the first reagent, ADP-Glo (which converts remaining uncatalyzed ATP), was added at 2.5uL/well and incubated for ten minutes at room temperature, and the second component, Kinase Detection reagent (which converts ADP to ATP as a substrate for luciferase-based luminescence), was added immediately after at 5uL/well, followed by one final ten minute room temperature incubation. The plates were measured on a ViewLux plate reader for luminescent signal using a clear filter with a one second exposure. The %Activity was determined from the corrected luminescence values. As no specific T. brucei PFK inhibitors have been identified in the literature, 1x (1.25nM) and 0x PFK enzyme controls (untreated) were included to normalize %Activity of identified inhibitors; 0x enzyme values corresponded to 100%Activity (full inhibition), while 1x PFK enzyme values were used to normalize 0%Activity (no inhibition). Concentration-response curves were fitted to the signals arising from the resulting luminescence. […]
With Cc1cc(NC(=O)CCC(=O)N(CC(=O)NCC2CCCO2)c2ccccc2C)no1 (stereo not given) the Potency was “inactive”. In the case of CC(CN1CCC(n2nccc2NC(=O)C2CCCC2)CC1)c1ccccc1 (stereo not given), the Potency was “inactive”. In the case of Cc1ccc(C2CC(c3cccc(Br)c3)n3nc(N)nc3N2)cc1 (stereo not given), the Potency was “inactive”. CC(NCC(=O)Nc1ccccc1C(=O)NC1CC1)c1ccccc1Cl (stereo not given) was tested, and the Potency was “inactive”. With Nc1nnc(SCC(=O)NC2CCCc3ccccc32)s1 (stereo not given) the Potency was “inactive”. For Cc1ccc(S(=O)(=O)N2CCCCC2)cc1NC(=O)[C@@H]1CCCN1C(=O)c1cccs1, the Potency was “inactive”. In the case of COc1ccc(-c2nc3c(s2)CCc2onc(-c4ccc(OC)cc4)c2-3)cc1, the Potency was “inactive”. Cc1cc(NC(=O)COC(=O)/C=C/c2ccc(C)o2)no1 was tested, and the Potency was “inactive”. With COc1ccc(C(=O)OCC(=O)Nc2ccc3[nH]c(=O)[nH]c3c2)c(OC)c1OC the Potency was 21.3 µM (active). Nc1[nH][nH]c(=O)c1N=Nc1ccc2c(c1)OCO2 was tested, and the Potency was “inactive”. O=C(Cn1c(COc2ccccc2)nc2ccccc21)Nc1cc(Cl)c(Cl)cc1Cl was tested, and the Potency was “inactive”. Cc1ccc2c(=O)cc(C(=O)NCCc3ccc(S(N)(=O)=O)cc3)oc2c1C was tested, and the Potency was “inactive”. CC(=O)NCc1ccc(-c2csc(NC(=O)CCCc3nc4ccccc4c(=O)[nH]3)n2)cc1 was tested, and the Potency was “inactive”. In the case of CCOc1cccc(/C=N/N2C(=O)CSC2=S)c1O, the Potency was 7.57 µM (active). For CC(C)(C)c1cc(C(=O)NCc2cccnc2)ccn1, the Potency was “inactive”. With O=C(C1CCN(c2nnc(-n3cccc3)s2)CC1)N1CCc2ccccc2C1 the Potency was “inactive”. With CC(C)[C@H](NC(=O)N1CCn2c1nc1ccccc12)C(=O)NCCc1ccccc1 the Potency was “inactive”. For Cc1cc(C)cc(C(=O)N2CCN=C2SCc2ccc([N+](=O)[O-])cc2)c1, the Potency was “inactive”. O=C(NCC(=O)N1CCCC(C(F)(F)F)C1)c1ccccc1F (stereo not given) was tested, and the Potency was “inactive”. For C=Cn1cc[n+](CC(=O)c2ccc(OC)c(OC)c2)c1, the Potency was “inactive”. Cc1cccn2c(CN(C)C3CCCc4ccccc43)c(C(=O)N3CCOCC3)nc12 (stereo not given) was tested, and the Potency was “inactive”. For CC1CCN(C(=O)CN(c2ccc(Oc3ccccc3)cc2)S(C)(=O)=O)CC1, the Potency was “inactive”. With O=C1CSC(=S)N1c1ccc(Cl)c(Cl)c1 the Potency was 21.3 µM (active). With O=C(CSc1nnc(N2CCOCC2)n1-c1cccc(F)c1)N1CCN(c2ccccn2)CC1 the Potency was “inactive”. With CC(C)CN(CC(C)C)CC(O)CN(c1ccccc1)S(=O)(=O)c1ccccc1[N+](=O)[O-] (stereo not given) the Potency was “inactive”. In the case of Cc1cccc(NC(=S)Nc2ccc3cn[nH]c3c2)c1, the Potency was “inactive”. With Cc1cc(C(=O)Nc2c(C)nn(Cc3ccccc3)c2C)on1 the Potency was “inactive”. With CCCNC(=O)NC(=O)COC(=O)CC(NC(N)=O)c1ccc(Cl)cc1 (stereo not given) the Potency was “inactive”. N#Cc1ccccc1-n1c(N)c(C(=O)N2CCCC2)sc1=S was tested, and the Potency was “inactive”. In the case of COc1cccc(CNC(=O)C2CC(=O)N(C3CCCCCCC3)C2)c1 (stereo not given), the Potency was “inactive”. O=C(CNC(=O)C1COc2ccccc2O1)N/N=C/c1cc(Br)c(O)c(Br)c1 (stereo not given) was tested, and the Potency was “inactive”. With O=C(c1ccccc1)c1cc(-c2ccccn2)c(N2CCOCC2)s1 the Potency was “inactive”. O=C(COC(=O)c1cccc(Cl)c1)Nc1ccc2[nH]c(=O)[nH]c2c1 was tested, and the Potency was “inactive”. In the case of CCC(C)c1ccc(NC(=O)COC(=O)C2CCCC2)cc1 (stereo not given), the Potency was “inactive”. With Cc1ccccc1NC(=O)Cc1nc(COC(=O)c2cccnc2Cl)cs1 the Potency was “inactive”. With Nn1c(SCC(=O)Nc2ccc3c(c2)CCC3)nnc1C1CC1 the Potency was “inactive”. In the case of COc1ccc(NS(=O)(=O)c2ccc(C)c(C(=O)NNC(=O)c3csc(N4CCOCC4)n3)c2)cc1, the Potency was “inactive”. In the case of CC(Oc1cc2oc(=O)c3c(c2cc1Cl)CCCC3)C(=O)NCc1ccncc1 (stereo not given), the Potency was “inactive”. In the case of Nc1cc(N)nc(SCc2ccc(Cl)cc2)n1, the Potency was “inactive”. With CCN(CC(=O)N1CCCC1)S(=O)(=O)c1ccc(F)cc1 the Potency was “inactive”. With CCOc1ccc(NC(=O)c2ccc(CSc3nnnn3C)cc2)cc1 the Potency was “inactive”. COC(=O)COc1ccc2c(c1C)O/C(=C\c1ccco1)C2=O was tested, and the Potency was “inactive”. O=[N+]([O-])c1c(NCCO)cc(Sc2nc3ccccc3s2)c2nonc12 was tested, and the Potency was 6.01 µM (active). For CCOc1ccc(C(c2c(C)[nH][nH]c2=O)c2c(C)[nH][nH]c2=O)cc1OCC, the Potency was “inactive”. For Cc1ccnc(-n2sc3ccccc3c2=O)n1, the Potency was 7.57 µM (active). In the case of O=C(NC(Cc1ccccc1)C(=O)N1CCCC(C(F)(F)F)C1)c1ccccc1 (stereo not given), the Potency was “inactive”. In the case of CCCc1nn(C)c2c(=O)[nH]c(-c3cc(S(N)(=O)=O)ccc3OCC)nc12, the Potency was “inactive”. In the case of Cc1cccc(NS(=O)(=O)c2cc(Cl)ccc2Cl)n1, the Potency was “inactive”. For CN1CCN(C(=O)c2ccc(NS(=O)(=O)c3ccccc3)cc2)CC1, the Potency was “inactive”. Nc1nc(SCc2ccc([N+](=O)[O-])cc2)c2ncn(C3OC(CO)C(O)C3O)c2n1 (stereo not given) was tested, and the Potency was 12 µM (active). With O=C(COC(=O)CCCN1C(=O)c2cccc3cccc(c23)C1=O)NC1CCS(=O)(=O)C1 (stereo not given) the Potency was “inactive”. With O=C(COC(=O)CCC(=O)c1cccs1)NCc1ccco1 the Potency was 6.75 µM (active). CC(=O)c1nnn(-c2ccc(Cl)cc2C#N)c1C was tested, and the Potency was “inactive”. In the case of CCN(CC)CCn1cnc2c1c(=O)n(CCOC(=O)c1cc(OC)c(OC)c(OC)c1)c(=O)n2C, the Potency was “inactive”. COc1ccc(C(=O)/C=C/c2ccc(-c3ccccc3)cc2)cc1CSCC(=O)O was tested, and the Potency was “inactive”. C/C(=N/Nc1ccc(Cl)cc1)c1cnnc(-c2ccccc2)n1 was tested, and the Potency was “inactive”. With O=C(Nc1ccncc1)c1ccc(Cl)c([N+](=O)[O-])c1 the Potency was 26.9 µM (active). CC1(N2CCOCC2)CC2(O)C(=[N+]1[O-])CCc1nonc12 (stereo not given) was tested, and the Potency was “inactive”. In the case of Cc1ccc(OCCCCc2c(C)n[nH]c2C)cc1, the Potency was “inactive”. With Cc1c(C)c2ccc(OCC(=O)N3CCC(C(=O)O)CC3)c(C)c2oc1=O the Potency was “inactive”. For COCCN1C(=O)N(c2ccc(Cl)cc2)C(=O)C1CC(=O)Nc1cc(OC)cc(OC)c1 (stereo not given), the Potency was “inactive”. CN[C@H](C(=O)NC[C@H]1O[C@@H](n2cnc3c(N)ncnc32)[C@H](O)[C@@H]1O)[C@@H](C)OCc1ccccc1 was tested, and the Potency was “inactive”. Cc1cccc(NC(=S)NC23CN4CN(CN(C4)C2)C3)c1 was tested, and the Potency was “inactive”. For O=C(CN(CC1CCCO1)C(=O)CNS(=O)(=O)c1ccc(F)cc1)NCc1ccco1 (stereo not given), the Potency was “inactive”. With Cc1ccc(OCC(=O)N2CCN(C(=O)c3cccnc3)CC2)cc1 the Potency was “inactive”.

Reference: PubChem BioAssay AID485367 (National Center for Advancing Translational Sciences (NCATS), 2010)
Further: nearly all actives have a fitted effect of over 60% in size.
Potency means the concentration at half of the fitted maximal effect.
